Records with an inconclusive call do not appear. Entries that show only a call come without a potency. Unmarked numbers belong to inactive results. The source made the active and inactive calls. The call rests on the fitted dose curve; in most records, active means well fitted curve in the direction sought with a large enough effect; inconclusive means small, poorly fitted or top-dose-only effect, or another doubt; inactive means no such curve, though single readings can be large; an effect the other way counts as inactive or inconclusive.
Target: Cytochrome P450 3A7 (Homo sapiens) (UniProt P24462)
Sequence (P24462 whole entry, looked up): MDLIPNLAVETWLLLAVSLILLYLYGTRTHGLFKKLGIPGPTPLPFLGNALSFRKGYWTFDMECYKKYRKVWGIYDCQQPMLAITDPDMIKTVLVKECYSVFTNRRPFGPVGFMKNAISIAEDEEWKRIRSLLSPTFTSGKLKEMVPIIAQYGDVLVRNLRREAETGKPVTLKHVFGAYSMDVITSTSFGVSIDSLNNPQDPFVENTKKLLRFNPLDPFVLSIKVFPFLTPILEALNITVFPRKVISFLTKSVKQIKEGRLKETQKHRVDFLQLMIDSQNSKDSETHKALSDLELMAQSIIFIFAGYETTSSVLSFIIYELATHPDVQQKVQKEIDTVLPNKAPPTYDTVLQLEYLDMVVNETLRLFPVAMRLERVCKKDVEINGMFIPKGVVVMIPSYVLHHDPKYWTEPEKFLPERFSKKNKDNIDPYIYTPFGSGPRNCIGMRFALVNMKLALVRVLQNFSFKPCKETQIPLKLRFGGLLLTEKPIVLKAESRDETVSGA
Assay: Cytochrome P450 family 3 subfamily A member 7 (CYP3A7) small molecule antagonists: luciferase biochemical qHTS assay (AID 1963596); further: nearly all actives have a fitted effect of over 40% in size
Details: P450-Glo CYP3A7 enzyme luminescence, 1 h; series mostly up to 57.4 µM
In short: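 P450-Glo luminescent assay: CYP3A7 enzyme converts a proluciferin substrate to luciferin, detected by luciferase reagent; light proportional to activity. Compounds in DMSO preincubated 10 min with enzyme-substrate mix at room temperature, then NADPH regeneration added for 1 h.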
In the case of COC(=O)N[C@@H](C)CNc1nccc(-c2cn(C(C)C)nc2-c2cc(Cl)cc(NS(C)(=O)=O)c2F)n1, the Potency is reported as “inactive”.
For COc1cc2nc(Cl)nc(N)c2cc1OC, the Potency was “inactive”.
With COc1c(N2C[C@@H]3CCCN[C@@H]3C2)c(F)cc2c(=O)c(C(=O)O)cn(C3CC3)c12 the Potency was “inactive”.
With C[C@@H]1CCN(C(=O)N2CCCC2)C[C@@H]1N(C)c1ncnc2[nH]ccc12 the Potency was “inactive”.
With Cn1ncc(Cl)c1-c1cc(C(=O)NC(CN)Cc2ccc(F)c(F)c2)oc1Cl (stereo not given) the Potency was “inactive”.
With CNc1nc(C)nc(N[C@H]2CCC[C@@H](C(=O)NCc3ccc(C#N)cc3C(F)(F)F)C2)n1 the Potency was “inactive”.
For Nc1ccncc1N, the Potency was “inactive”.
For N=C(N)N, the Potency was “inactive”.
For CCCC(=O)O[C@]1(C(=O)COC(=O)CC)CC[C@H]2[C@@H]3CCC4=CC(=O)CC[C@]4(C)[C@H]3[C@@H](O)C[C@@]21C, the Potency was “inactive”.
For O=C1c2c(O)cccc2Cc2cccc(O)c21, the Potency was “inactive”.
With N#Cc1cccc(-c2c[nH]c3ncnc(N4CCOCC4)c23)c1 the Potency was “inactive”.
With O=C(NN1CCCC1)NS(=O)(=O)c1ccc(Cl)cc1 the Potency was “inactive”.
With Nc1nc(N)c2nc(-c3ccccc3)c(N)nc2n1 the Potency was “inactive”.
For O=C(NCC(=O)N1CC[C@H](NC2CCC(O)(c3ccc(-c4ncccn4)cn3)CC2)C1)c1cccc(C(F)(F)F)c1 (stereo not given in full), the Potency was “inactive”.
In the case of CCCCCCCCCCCCCCCC(=O)OC(C)C, the Potency is reported as “inactive”.
With Oc1c(I)cc(I)c2cccnc12 the Potency was “inactive”.
For NCCO, the Potency was “inactive”.
With CC1c2ccccc2CN1NC(=O)c1ccc(Cl)c(S(N)(=O)=O)c1 (stereo not given) the Potency was “inactive”.
For CCN(CC)CC(=O)Nc1c(C)cccc1C, the Potency was “inactive”.
With CC(CN(C)C)C(C)(O)Cc1ccc(Cl)cc1 (stereo not given) the Potency was “inactive”.
In the case of NC(=O)N[C@@H](CCC(=O)O)C(=O)O, the Potency is reported as “inactive”.
With NS(=O)(=O)c1ccc(Cl)c(S(N)(=O)=O)c1 the Potency was “inactive”.
For Brc1ccccc1-c1ccccc1, the Potency was “inactive”.
In the case of NC(=O)NC1N=C([O][Al])NC1=O (stereo not given), the Potency is reported as 12.3 µM (active).
For C[C@H](CN1CCCC1)C(=O)c1ccc(C(F)(F)F)cc1, the Potency was “inactive”.
In the case of Cc1c(N(C)CS(=O)(=O)O)c(=O)n(-c2ccccc2)n1C, the Potency is reported as “inactive”.
For Cc1ccc(NC(=O)Nc2cc(C(F)(F)F)ccc2F)cc1Nc1ccc2c(c1)NC(=O)/C2=C\c1ccc[nH]1, the Potency was “inactive”.
With CCN1CCC[C@H]1CNC(=O)c1c(O)c(Cl)cc(Cl)c1OC the Potency was “inactive”.
In the case of CCOC(=O)c1ccc(O)cc1, the Potency is reported as “inactive”.
For Cc1nc([N+](=O)[O-])cn1-c1ccc([N+](=O)[O-])cc1, the Potency was “inactive”.
In the case of CN(C)CCCO[C@@H]1[C@H]2OC(C)(C)O[C@H]2O[C@@H]1C(O)CO (stereo not given in full), the Potency is reported as “inactive”.
With CC(C)NCC(O)c1ccc2ccccc2c1 (stereo not given) the Potency was “inactive”.
In the case of CC1CC(OC(=O)C(O)c2ccccc2)CC(C)(C)N1C (stereo not given), the Potency is reported as “inactive”.
With O=[N+]([O-])c1nccn1CO[C@@H](CO)[C@H](O)CO the Potency was “inactive”.
For CC1(C)S[C@@H]2[C@H](NC(=O)C(c3ccccc3)S(=O)(=O)O)C(=O)N2[C@H]1C(=O)O (stereo not given in full), the Potency was “inactive”.
For O=C(O)c1cn(C2CC2)c2cc(Cl)c(F)cc2c1=O, the Potency was “inactive”.
With CN1CCC(N(Cc2cccs2)c2ccccc2)CC1 the Potency was “inactive”.
In the case of OC[C@]1(O)OC[C@@H](O)[C@H](O)[C@@H]1O, the Potency is reported as “inactive”.
In the case of Cc1cccc(C(=O)O)c1O, the Potency is reported as “inactive”.
For O=C1c2cccc3c2[C@H](CCC3)CN1[C@@H]1CN2CCC1CC2, the Potency was “inactive”.

System: not listed separately
Assay: Cellular viability qHTS for adrenocortical cancer (ACC) cell line SW-13 (AID 1963989); further: nearly all actives have a fitted effect of over 65% in size;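 on activity (max response): cells grown in serum-free medium with ITS supplement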
Details: SW-13 ACC cells viability, CellTiter-Glo, 48 h; activity (max response): hits give low values
In short: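 IC50 and maximal-response values come from four-parameter logistic fits of titration data. SW-13 cells in serum-free medium received compounds (up to 46 uM final) for 48 h before CellTiter-Glo luminescence.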
COC(=O)N[C@@H](C)CNc1nccc(-c2cn(C(C)C)nc2-c2cc(Cl)cc(NS(C)(=O)=O)c2F)n1 showed an activity (max response) of -16%.
For COc1cc2nc(Cl)nc(N)c2cc1OC, the activity (max response) was 1.23%.
Work on COc1c(N2C[C@@H]3CCCN[C@@H]3C2)c(F)cc2c(=O)c(C(=O)O)cn(C3CC3)c12 yielded an activity (max response) of -4.75%.
C[C@@H]1CCN(C(=O)N2CCCC2)C[C@@H]1N(C)c1ncnc2[nH]ccc12 gave an activity (max response) of 11.2%.
With Nc1ccncc1N the activity (max response) was -0.994%.
In the case of N=C(N)N, the activity (max response) is reported as 4.4%.
For CCCC(=O)O[C@]1(C(=O)COC(=O)CC)CC[C@H]2[C@@H]3CCC4=CC(=O)CC[C@]4(C)[C@H]3[C@@H](O)C[C@@]21C, the activity (max response) was 8.42%.
In the case of O=C1c2c(O)cccc2Cc2cccc(O)c21, the activity (max response) is reported as 5.31%.
In the case of N#Cc1cccc(-c2c[nH]c3ncnc(N4CCOCC4)c23)c1, the activity (max response) is reported as 9.94%.
With O=C(NN1CCCC1)NS(=O)(=O)c1ccc(Cl)cc1 the activity (max response) was 2.56%.
Work on CCCCCCCCCCCCCCCC(=O)OC(C)C yielded an activity (max response) of 6.75%.
In the case of NCCO, the activity (max response) is reported as 7.88%.
CC1c2ccccc2CN1NC(=O)c1ccc(Cl)c(S(N)(=O)=O)c1 (stereo not given) gave an activity (max response) of -11.8%.
In the case of CCN(CC)CC(=O)Nc1c(C)cccc1C, the activity (max response) is reported as 2.91%.
Compound CC(CN(C)C)C(C)(O)Cc1ccc(Cl)cc1 (stereo not given) has an activity (max response) of 6.59%.
For NC(=O)N[C@@H](CCC(=O)O)C(=O)O, the activity (max response) was 9.08%.
With NS(=O)(=O)c1ccc(Cl)c(S(N)(=O)=O)c1 the activity (max response) was -3.32%.
Work on Brc1ccccc1-c1ccccc1 yielded an activity (max response) of 7.98%.
In the case of NC(=O)NC1N=C([O][Al])NC1=O (stereo not given), the activity (max response) is reported as -0.662%.
With C[C@H](CN1CCCC1)C(=O)c1ccc(C(F)(F)F)cc1 the activity (max response) was -1.72%.
Cc1c(N(C)CS(=O)(=O)O)c(=O)n(-c2ccccc2)n1C gave an activity (max response) of 3.83%.
With Cc1ccc(NC(=O)Nc2cc(C(F)(F)F)ccc2F)cc1Nc1ccc2c(c1)NC(=O)/C2=C\c1ccc[nH]1 the Potency was 22.4 µM (active).
CCN1CCC[C@H]1CNC(=O)c1c(O)c(Cl)cc(Cl)c1OC showed an activity (max response) of 8.2%.
CCOC(=O)c1ccc(O)cc1 showed an activity (max response) of 9.4%.
Cc1nc([N+](=O)[O-])cn1-c1ccc([N+](=O)[O-])cc1 showed an activity (max response) of -2.45%.
With CN(C)CCCO[C@@H]1[C@H]2OC(C)(C)O[C@H]2O[C@@H]1C(O)CO (stereo not given in full) the activity (max response) was 7.54%.
For CC(C)NCC(O)c1ccc2ccccc2c1 (stereo not given), the activity (max response) was 8.99%.
CC1CC(OC(=O)C(O)c2ccccc2)CC(C)(C)N1C (stereo not given) gave an activity (max response) of 2.77%.
With O=[N+]([O-])c1nccn1CO[C@@H](CO)[C@H](O)CO the activity (max response) was -4.12%.
For CC1(C)S[C@@H]2[C@H](NC(=O)C(c3ccccc3)S(=O)(=O)O)C(=O)N2[C@H]1C(=O)O (stereo not given in full), the activity (max response) was 8.35%.
For O=C(O)c1cn(C2CC2)c2cc(Cl)c(F)cc2c1=O, the activity (max response) was 13.4%.
CN1CCC(N(Cc2cccs2)c2ccccc2)CC1 gave an activity (max response) of 6.02%.
For OC[C@]1(O)OC[C@@H](O)[C@H](O)[C@@H]1O, the activity (max response) was 6.17%.
Cc1cccc(C(=O)O)c1O gave an activity (max response) of 14.1%.
O=C1c2cccc3c2[C@H](CCC3)CN1[C@@H]1CN2CCC1CC2 showed an activity (max response) of -4.45%.

Source: PubChem BioAssay (NCATS)
Potency means the concentration at half of the fitted maximal effect.
